# Rows were chosen to be rich in hits. Some 1.3% of all compounds tested hit in one or more screens of this group.
# UBC9 SUMO inh: SUMOylation inhibition | P63279 | HTRF SUMOylation assay, SAE1/SAE2 + UBC9, in vitro | inhibition, % at 35 µM | 290,000 tested, 0.36% active | AID 2006; in the data active means inhibition above about 50%, passing the limit was not always enough
# Target sequence (P63279 whole entry, looked up): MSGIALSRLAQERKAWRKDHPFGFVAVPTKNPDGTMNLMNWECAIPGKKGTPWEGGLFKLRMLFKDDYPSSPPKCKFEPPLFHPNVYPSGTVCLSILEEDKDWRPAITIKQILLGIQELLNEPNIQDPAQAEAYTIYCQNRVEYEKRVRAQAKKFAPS
# 14-3-3 Bad inh: disrupts binding of bovine 14-3-3 zeta to phospho-Bad peptide | P63103 | TR-FRET 14-3-3zeta/Dy647-pBad peptide displacement, 1 h | inhibition, % at 21.7 µM | 220,000 tested, 0.71% active | AID 781;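 active means inhibition above about 70%, limit read from the data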;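 further: 0% = full 14-3-3 plus peptide FRET controls and 100% = background without 14-3-3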
# eIF4E-4G inh: blocks eIF4E binding to eIF4G; inhibition, % at 21.7 µM; P63073+Q04637; 220,000 tested, 0.37% active; TR-FRET eIF4E-eIF4GI(517-606) binding, 2 h;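 further: 0% = full FRET control wells and 100% = background wells lacking eIF4GI fragment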
# NCF1 inh: p47phox (human) inhibition | p47phox/p22phox peptide binding, fluorescence polarization, 2 h | inhibition, % at 24.7 µM | P14598 | AID 1274 | 220,000 tested, 0.53% active;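 further: 0% = p47phox with labelled peptide and 100% = labelled peptide alone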
# Target sequence (P14598 whole entry, looked up): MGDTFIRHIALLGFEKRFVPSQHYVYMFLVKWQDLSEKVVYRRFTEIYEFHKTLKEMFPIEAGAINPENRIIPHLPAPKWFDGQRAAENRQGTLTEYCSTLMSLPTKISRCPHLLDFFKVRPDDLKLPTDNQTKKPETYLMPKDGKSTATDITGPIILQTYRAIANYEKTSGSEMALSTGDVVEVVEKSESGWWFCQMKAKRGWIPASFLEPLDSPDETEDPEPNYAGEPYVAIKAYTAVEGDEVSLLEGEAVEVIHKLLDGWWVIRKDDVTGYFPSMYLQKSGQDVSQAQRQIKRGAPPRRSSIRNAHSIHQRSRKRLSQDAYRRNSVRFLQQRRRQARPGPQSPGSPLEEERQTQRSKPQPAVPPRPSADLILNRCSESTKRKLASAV
# Numbers without * were called inactive; / = not tested or not shown; [ ] = remark or other dose.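 How the source made its calls, unless noted: active means inhibition above about 30% (limit read from the data); inactive means the rest.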
SMILES,UBC9 SUMO inh,14-3-3 Bad inh,eIF4E-4G inh,NCF1 inh
CCc1ccc(CN2CCN(S(=O)(=O)Cc3ccccc3)CC2)cc1,6,79*,7,-9
COc1cc(NC(=O)c2ccnc(N)c2)cc(C(=O)Nc2cccc(C(F)(F)F)c2)c1,9,30,-4,-9
CNC(=O)COC(=O)c1ccc2c(c1)S(=O)(=O)c1ccccc1C2=O,3,/,/,/
O=c1[nH]c(CSc2nc3ccccc3s2)nc2ccccc12,9,1,-1,-15
CCCCOC(=O)Nc1nnc(SCCOc2ccc(C)cc2)s1,5,5,44*[fluorescence artefact?],-10
CCc1ccccc1NC(=O)C1CC(c2ccc(F)cc2)=NO1 (configuration not stated),10,1,-3,33*
O=C(NCC1CCCO1)C1CCCCN1S(=O)(=O)c1ccc(F)cc1 (configuration not stated),0,/,/,36*
CCC(Sc1nc2ccccc2c2nc3ccccc3n12)C(=O)NCc1ccco1 (configuration not stated),11,78*,8,23
O=C(O)C(Cc1ccc(Cl)cc1)Sc1nc2ccccc2[nH]1 (configuration not stated),8,/,/,/
COCCNC(=O)C1CC(c2cccc(F)c2)=NO1 (configuration not stated),-6,0,60*,13
CCCCC(=O)Nc1ccccc1C(C)C,-6,-4,0,-1
Cc1cc(C)nc(N2CCC(C(=O)Nc3cccc(C(F)(F)F)c3)CC2)n1,12,/,/,/
CN1CCCC(OC(=O)c2ccc(C#N)cc2)C1 (configuration not stated),1,/,/,/
COc1cccc(-c2cc(C(=O)Nc3cnn(Cc4ccccc4C)c3)no2)c1,-17,5,-8,70*
COc1ccccc1/C=C/C(=O)NCC(=O)n1nc(C)cc1C,19,-5,1,-8
Cc1cccc(C(=O)O/N=C2\CCSc3ccc(C)cc32)c1,-10,27,5,94*
CC(=O)Nc1cc(C(=O)OC(C(=O)c2ccccc2)c2ccccc2)ccc1C (configuration not stated),-10,12,5,49*
CCn1c(=NC(=O)C2COc3ccccc3O2)sc2c(C)ccc(OC)c21 (configuration not stated),18,-6,90*,13
COc1ccc2nc(N3C(=O)/C(=C/c4ccc(Cl)cc4)NC3=S)sc2c1,9,72*[fluorescence artefact?],18,-67
CC1=CC2=NC(=O)/C(=C\c3cc(C)n(-c4ccccc4)c3C)C(=N)N2O1,18,-23,80*[fluorescence artefact?],-7
Cc1ccccc1NC(=O)c1sc(Cl)nc1-c1ccccc1,2,-4,2,68*
CCOC(=O)C1CCCCN1Cc1cccc(F)c1 (configuration not stated),-15,71*,4,-1
O=C(O)Cn1c(=O)c2c3c(sc2n(Cc2ccccc2F)c1=O)CCCC3,-8,/,/,/
NC(=O)N/N=C(/CCCCCC/C(=N\NC(N)=O)c1ccccc1)c1ccccc1,9,0,6,-5
N#CCCn1[nH]c(-c2ccccc2)cc1=O,69*,-6,5,-1
SMILES,UBC9 SUMO inh,14-3-3 Bad inh,eIF4E-4G inh,NCF1 inh
Cc1nc2nc(CCNS(=O)(=O)c3ccc(Cl)cc3)cn2nc1C,39,/,/,/
C[n+]1cccc(C(=O)Nc2ccccc2)c1,7,/,/,/
CCOC(=O)C1=C(C)OC(N)=C(C#N)C1c1cc2c(cc1Br)OCO2 (configuration not stated),-3,0,7,-5
Cc1cc2nc3c(=O)n(CCc4ccccc4)c(=O)[nH]c3nc2cc1N,46,-11,-2,-19
COC(=O)c1cc(C(=O)OC)cc(N2C(=O)CC(NNC(=O)c3ccc(C)cc3)C2=O)c1 (configuration not stated),15,3,2,130*
CC(C)OCCOc1ccc2oc(-c3ccco3)cc(=O)c2c1,46,/,/,/
O=C(/C=C/c1ccco1)NC(=S)Nc1ccc(N2CCCC2)cc1,60*,-6,4,-8
COC(=O)c1ccc2c(=O)n(Cc3ccco3)c(SCC(=O)Nc3ccccc3Cl)nc2c1,14,11,-30,46*
Oc1cccc(C(O)CNCc2ccc(-c3ccccc3)cc2)c1 (configuration not stated),-12,77*,1,-24
CC1CN(C(=O)COC(=O)c2ccc(N(C)C)cc2)CC(C)O1 (configuration not stated),8,-6,2,-22
CCOC(=O)N1CCN(CC(c2ccccc2)c2ccccc2)CC1,4,/,/,/
CCN(CC)S(=O)(=O)c1ccc2oc(C(=O)NC3CC3)c(C)c2c1,-2,/,/,/
COn1c(C)c(C)c2c3nonc3ccc21,82,95*,4,-15
Cc1cccc(-c2nnc(SCC3CNC(=O)O3)n2-c2ccc(Cl)cc2)c1 (configuration not stated),-6,-11,45*,-3
COc1ccc(CNc2ccccc2SC)cc1OC,7,74*,-7,10
CC(=O)Nc1ccc(-c2nc3ccc(NC(C)=O)cc3o2)cc1,51*,/,/,/
Cc1cc(C)nc(NS(=O)(=O)c2ccc(Br)cc2)n1,15,85*,1,4
CCOc1ccc(N(CC(=O)Nc2ccc(C)cc2)S(=O)(=O)c2c(C)[nH]c(=O)[nH]c2=O)cc1,-6,1,-2,-6
O=C(N/N=C/c1ccc([N+](=O)[O-])cc1)c1cc(-c2ccc3c(c2)OCO3)n[nH]1,17,76*,-5,15
Cc1ccc(Nc2ncnc3c2oc2ccccc23)cc1,22,72*,-5,-19
COc1ccc(/C=C(\C#N)c2nc3ccccc3[nH]2)cc1O,21,/,/,/
O=C(O)CSc1ccccn1,38,9,33*,-8
CC1CN(C)C(C)C/C1=N\Oc1ccc([N+](=O)[O-])cc1 (configuration not stated),2,18,6,2
Cc1ccc(-n2nc3cc(C)c(N)cc3n2)cc1,27,3,6,3
O=C(C1CCN(S(=O)(=O)c2cccnc2)CC1)N1CCN(c2cccc(Cl)c2)CC1,-10,2,86*,-4
SMILES,UBC9 SUMO inh,14-3-3 Bad inh,eIF4E-4G inh,NCF1 inh
CCCCn1c(O)c(N=NC(=O)c2ccco2)c2ccccc21,-6,-6,-6,-17
Nc1c(C(=O)O)ccc2c1C(=O)c1ccccc1C2=O,-14,-1,0,77*
CC1CCC/C(=N\NC(=O)c2ccncc2)C1 (configuration not stated),-1,3,-1,-2
O=C(Nc1ccccc1)C1CC(=O)N(Cc2ccccc2)C1 (configuration not stated),2,/,/,/
C[C@@H]1CN=C2N(CCNC(=O)CCC3CCCCC3)[C@H](Cc3ccc(O)cc3)CN21,74,0,23,4
Cc1ccccc1-c1oc(C)c(C)[n+]1[O-],1,10,1,-6
c1cc(-n2nnc3cnccc32)ccn1,9,-1,-15,-2
CCN1/C(=C/C=C/c2oc3ccc4ccccc4c3[n+]2CC)Oc2ccc3ccccc3c21,90*,91*,-112,-238

# Screens as filed in PubChem.
